Inconclusive results are not listed. Active and inactive are the calls of the source. Unless noted, the call rests on the fitted dose curve; in most records, active means well fitted curve in the direction sought with a large enough effect in the repeat runs; inconclusive means weak or mixed curves; inactive means no such curve, though single readings can be large; an effect the other way counts as inactive or inconclusive.
Columns and labels:
[1] = qHTS assay for small molecule agonists of the p53 signaling pathway (AID 651631; calls by dose curve; further: nearly all actives have a fitted effect of over 15% in size)
Outline: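 HCT-116 cells carrying a beta-lactamase reporter under p53 response elements were dosed with compound for 16 h at 37 °C. LiveBLAzer B/G FRET substrate was then added for 2 h at room temperature, and fluorescence intensity was read to detect pathway agonism.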

[2] = qHTS assay for small molecules that induce genotoxicity in human embryonic kidney cells expressing luciferase-tagged ATAD5 (AID 651632); further: nearly all actives have a fitted effect of over 15% in size
Outline: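 DMSO vehicle served as the control. HEK293T reporter cells, 16 hr at 37C, then 30 min Amplite at room temperature; ATAD5 induction is measured as luciferase activity.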

[3] = qHTS assay for small molecule agonists of the p53 signaling pathway - cell viability (AID 651633; calls by dose curve;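 further: p53RE-bla HCT reporter cells with a stable beta-lactamase p53 reporter; series mostly up to about 83 µM; nearly all actives have a fitted effect of over 30% in size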)
Outline: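 Viability counter-read: CellTiter-Glo luminescence (30 min, room temperature) in the same p53RE-bla plates. These plates had been exposed to compounds for 16 h at 37 C.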

[4] = qHTS assay for small molecules that induce genotoxicity in human embryonic kidney cells expressing luciferase-tagged ATAD5 - cell viability (AID 651634; calls by dose curve; further: nearly all actives have a fitted effect of over 25% in size)
Outline: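 Here HEK293T cells with the ATAD5 luciferase reporter are incubated with test compounds for 15.5 hr, and cytotoxicity is then gauged by measuring protease activity in live cells using fluorescence.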

[5] = qHTS assay for small molecule disruptors of the mitochondrial membrane potential - cell viability (AID 720634; calls by dose curve;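 further: human HepG2 liver cancer cells; series mostly up to about 83 µM; nearly all actives have a fitted effect of over 20% in size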)
Outline: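 Viability of HepG2 cells is scored from ATP content by luminescence; cells are exposed to compound for 1 hr at 37 C and 5% CO2, then dosed with m-MPI dye before the CellTiter-Glo reagent.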

[6] = qHTS assay to test for compound auto fluorescence at 590 nm (red) in HepG2 cells (AID 720674)
Outline: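 We screened compounds on adherent HepG2 cells, incubating them for an hour at 37 C in 5% CO2 before reading emission at 590 nm under 540 nm excitation; values reflect equivalence to Rose Bengal sodium fluorescence.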

[7] = qHTS assay to test for compound auto fluorescence at 535 nm (green) in HepG2 cells (AID 720675)
[8] = qHTS assay to test for compound auto fluorescence at 460 nm (blue) in HEK293 cells (AID 720678)
Outline: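 Blue-channel (Ex/Em 405/460 nm) intensity measured in HEK293 cultures after overnight compound exposure at 37C; signal expressed relative to triamterene. Cells plated 2,000 per well in 10% dialyzed FBS medium and allowed 4-5 hr to attach.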

[9] = qHTS assay to test for compound auto fluorescence at 590 nm (red) in HEK293 cells (AID 720679)
Outline: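 Red-channel autofluorescence (Ex/Em 540/590 nm; Rose Bengal sodium reference) was measured after overnight 37C, 5% CO2 exposure of attached HEK293 cells, 2,000 per well in medium with 10% dialyzed FBS.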

[10] = qHTS assay to test for compound auto fluorescence at 535 nm (green) in HEK293 cells (AID 720680)
[11] = qHTS assay to test for compound auto fluorescence at 460 nm (blue) in HEK293 cell free culture (AID 720681)
Outline: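 Blue fluorescence (Ex 405/Em 460 nm, triamterene-equivalent) was read immediately after pin transfer of compound or DMSO into medium (DMEM, 10% FBS) without cells.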

[12] = qHTS assay to test for compound auto fluorescence at 535 nm (green) in HEK293 cell free culture (AID 720682)
Outline: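 Green-label autofluorescence (485 nm excitation, 535 nm emission) measured on compound added to cell-free culture medium (DMEM, 10% FBS). Output is expressed relative to fluorescein.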

[13] = qHTS assay to test for compound auto fluorescence at 590 nm (red) in HEK293 cell free culture (AID 720683)
Outline: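 Red-channel autofluorescence of compounds in culture medium (DMEM, 10% FBS), no cells, measured at 540/590 nm. Rose Bengal sodium is the reference fluorophore for equivalence.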

[14] = qHTS assay to test for compound auto fluorescence at 590 nm (red) in HepG2 cell free culture (AID 720684)
Outline: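 No cells present: MEM + 10% FBS only. Compound pinned in, red label read (540/590 nm). Activity = fluorescence equivalent to Rose Bengal sodium.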

[15] = qHTS assay to test for compound auto fluorescence at 460 nm (blue) in HepG2 cell free culture (AID 720685)
Outline: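 Cell-free plates of MEM plus 10% FBS received 23 nL compound or DMSO vehicle; blue-channel (405/460 nm) intensity scored against triamterene as reference fluorophore.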

[16] = qHTS assay to test for compound auto fluorescence at 535 nm (green) in HepG2 cell free culture (AID 720686)
[17] = qHTS assay to test for compound auto fluorescence at 460 nm (blue) in HepG2 cells (AID 720687)
Outline: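 Blue-channel autofluorescence (Ex/Em 405/460 nm, triamterene-equivalent) was measured after 1 hr compound exposure at 37 C, 5% CO2. Cells were HepG2, plated overnight at 37 C in MEM plus 10% FBS.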

[18] = target: Glucocorticoid receptor (Homo sapiens) (UniProt P04150); assay: qHTS assay to identify small molecule agonists of the glucocorticoid receptor (GR) signaling pathway (AID 720691; active means well fitted activation curve with a large enough effect in the signal ratio in the repeat runs, not every such curve was filed as active; the % refers to the signal ratio)
Sequence of Glucocorticoid receptor (Homo sapiens) (P04150 whole entry, looked up): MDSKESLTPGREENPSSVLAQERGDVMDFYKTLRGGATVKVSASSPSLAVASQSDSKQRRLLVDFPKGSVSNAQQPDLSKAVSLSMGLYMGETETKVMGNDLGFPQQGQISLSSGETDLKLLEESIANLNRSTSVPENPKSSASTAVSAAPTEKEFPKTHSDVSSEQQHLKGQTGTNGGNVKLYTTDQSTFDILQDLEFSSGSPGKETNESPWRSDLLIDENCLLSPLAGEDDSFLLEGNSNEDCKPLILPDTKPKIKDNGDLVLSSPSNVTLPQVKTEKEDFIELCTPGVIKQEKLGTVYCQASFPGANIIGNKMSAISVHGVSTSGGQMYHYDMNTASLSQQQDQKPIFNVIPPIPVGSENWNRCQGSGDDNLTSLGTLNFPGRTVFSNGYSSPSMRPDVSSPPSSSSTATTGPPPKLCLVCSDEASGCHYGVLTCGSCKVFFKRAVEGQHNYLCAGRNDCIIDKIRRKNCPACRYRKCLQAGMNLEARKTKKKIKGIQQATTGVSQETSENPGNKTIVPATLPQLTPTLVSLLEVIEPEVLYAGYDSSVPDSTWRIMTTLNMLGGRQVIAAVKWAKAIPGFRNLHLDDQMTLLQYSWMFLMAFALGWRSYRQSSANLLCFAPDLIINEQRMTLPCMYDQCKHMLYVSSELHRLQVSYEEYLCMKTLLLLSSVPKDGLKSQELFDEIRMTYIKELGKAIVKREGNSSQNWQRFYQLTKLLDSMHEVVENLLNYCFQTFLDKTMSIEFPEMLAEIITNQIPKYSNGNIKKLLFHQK
Outline: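 Compounds in DMSO, alongside positive controls, were added to GR-bla HeLa reporter cells and incubated 18 h at 37 C; GRE-driven beta-lactamase was detected by fluorescence after 2 h with FRET substrate at room temperature.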

[19] = target: Glucocorticoid receptor (Homo sapiens) (UniProt P04150); assay: qHTS assay to identify small molecule antagonists of the glucocorticoid receptor (GR) signaling pathway (AID 720692; active means well fitted inhibition curve with a large enough effect in the signal ratio in the repeat runs, not every such curve was filed as active; the % refers to the signal ratio)
Outline: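 In a 1536-well cell format, compounds were added 4 h after seeding GR-bla HeLa cells, together with dexamethasone at 5 nM final; reporter activity was measured by FRET-substrate fluorescence following 18 h at 37 C.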

[20] = qHTS assay for small molecule disruptors of the mitochondrial membrane potential (AID 720635)
Outline: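 Mitochondrial membrane potential tracked with Mito-MPS dye, red aggregates (ex 540/em 590 nm) against green monomers (ex 490/em 535 nm). Compound treatment 1 hr at 37C, dye 30 min in HepG2.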
On the % scale 0 is the no-effect control and ±100 the full control effect.

C=C(C)C(=O)OC1CC(C)CC(C)(C)C1 (stereo not drawn)
inactive: outcome [1] | outcome [2] | outcome [3] | Potency [4] | outcome [5] | outcome [6] | outcome [7] | outcome [8] | outcome [9] | outcome [10] | outcome [11] | outcome [12] | outcome [13] | outcome [14] | outcome [15] | outcome [16] | outcome [17] | Potency [18] | outcome [19]

C=COCCOCCOC=C
inactive: outcome [1] | outcome [2] | outcome [3] | Potency [4] | Potency [20] | outcome [6] | outcome [7] | outcome [8] | outcome [9] | outcome [10] | outcome [11] | outcome [12] | outcome [13] | outcome [14] | outcome [15] | outcome [16] | outcome [17] | outcome [19]

CCCCOC(=O)[C@@H](C)Oc1ccc(Oc2ccc(C(F)(F)F)cn2)cc1
inactive: outcome [1] | outcome [2] | outcome [3] | Potency [4] | Potency [20] | outcome [6] | outcome [7] | outcome [8] | outcome [9] | outcome [11] | outcome [12] | outcome [13] | outcome [14] | outcome [15] | outcome [16] | outcome [17] | Potency [18]

FC(F)(F)c1ccc(Cl)cc1Cl
inactive: outcome [1] | outcome [2] | outcome [3] | Potency [4] | outcome [5] | outcome [6] | outcome [7] | outcome [8] | outcome [9] | outcome [11] | outcome [12] | outcome [13] | outcome [14] | outcome [15] | outcome [16] | outcome [17] | Potency [18] | outcome [19]

CCN(CCO)c1cccc(C)c1
inactive: outcome [1] | outcome [2] | outcome [3] | Potency [4] | Potency [20] | outcome [6] | outcome [7] | outcome [8] | outcome [9] | outcome [10] | outcome [11] | outcome [12] | outcome [13] | outcome [14] | outcome [15] | outcome [16] | outcome [17]

C1CCN2C[C@@H]3C[C@@H](CN4CCCC[C@@H]34)[C@H]2C1
inactive: outcome [1] | outcome [2] | outcome [3] | Potency [4] | outcome [5] | Potency [20] | fluorescence, relative to Rose Bengal [6] 0.0708% [at 18.6 µM] | fluorescence, % of fluorescein control [7] -0.0003% [at 18.6 µM] | fluorescence, % of triamterene [8] 0.214% [at 18.6 µM] | fluorescence, % of fluorescent control [9] -0.036% [at 18.6 µM] | fluorescence, % of fluorescent control [11] 0.0698% [at 18.6 µM] | activity change [12] -0.022% [at 18.6 µM] | fluorescence, % of fluorescent control [13] 0.165% [at 18.6 µM] | fluorescence, % of Rose Bengal [14] -0.0423% [at 18.6 µM] | fluorescence, % of fluorescent control [15] 0.101% [at 18.6 µM] | fluorescence, % of fluorescein control [16] 0.104% [at 18.6 µM] | fluorescence, % of fluorescent control [17] -0.0841% [at 18.6 µM] | Potency [18] | outcome [19]

CCCCC(=O)N(C)C
inactive: outcome [1] | outcome [2] | outcome [3] | Potency [4] | Potency [20] | outcome [6] | outcome [7] | outcome [8] | outcome [9] | outcome [11] | outcome [12] | outcome [13] | outcome [14] | outcome [15] | outcome [16] | outcome [17] | outcome [19]

CC1(N)CCC(C(C)(C)N)CC1 (stereo not drawn)
inactive: outcome [1] | outcome [2] | outcome [3] | Potency [4] | Potency [20] | outcome [6] | outcome [7] | outcome [8] | outcome [9] | outcome [10] | outcome [11] | outcome [12] | outcome [13] | outcome [14] | outcome [15] | outcome [16] | outcome [17] | Potency [18] | outcome [19]

C=C[C@@H](C)CCC=C(C)C
inactive: outcome [1] | outcome [2] | outcome [3] | Potency [4] | outcome [5] | Potency [20] | outcome [6] | outcome [7] | outcome [8] | outcome [9] | outcome [11] | outcome [12] | outcome [13] | outcome [14] | outcome [15] | outcome [16] | outcome [17] | Potency [18] | outcome [19]

CCCCC/C=C/CC(=O)OC
inactive: outcome [1] | outcome [2] | outcome [3] | Potency [4] | outcome [5] | outcome [6] | outcome [7] | outcome [8] | outcome [9] | outcome [10] | outcome [11] | outcome [12] | outcome [13] | outcome [14] | outcome [15] | outcome [16] | outcome [17] | Potency [18] | outcome [19]

CCN(Cc1cccc(S(=O)(=O)O)c1)c1ccccc1
inactive: outcome [1] | outcome [2] | outcome [3] | Potency [4] | outcome [5] | outcome [6] | outcome [7] | outcome [8] | outcome [9] | outcome [10] | outcome [11] | outcome [12] | outcome [13] | outcome [14] | outcome [15] | outcome [16] | outcome [17] | Potency [18] | outcome [19]

CCCCOC(=O)C(=O)OCCCC
inactive: outcome [1] | outcome [2] | outcome [3] | Potency [4] | outcome [5] | outcome [6] | outcome [7] | outcome [8] | outcome [9] | outcome [10] | outcome [11] | outcome [12] | outcome [13] | outcome [14] | outcome [15] | outcome [16] | outcome [17]

CNCc1ccccc1
inactive: outcome [1] | outcome [2] | outcome [3] | Potency [4] | outcome [5] | Potency [20] | outcome [6] | outcome [7] | outcome [8] | outcome [9] | outcome [11] | outcome [12] | outcome [13] | outcome [14] | outcome [15] | outcome [16] | outcome [17]

CC(C)(C)c1ccc(C=O)cc1
inactive: outcome [1] | outcome [2] | outcome [3] | Potency [4] | outcome [5] | Potency [20] | outcome [6] | outcome [7] | outcome [8] | outcome [9] | outcome [11] | outcome [12] | outcome [13] | outcome [14] | outcome [15] | outcome [16] | outcome [17] | Potency [18]
